Reference: PubChem BioAssay AID1159580 (chemical genetic matrix, 2015)
In all, about 5,500 compounds went through this assay and about 2,000 (36%) were called active. Another 18% or so got no clear call; they are omitted. No stated cut-off is given here; in the data, active means normalized growth mostly below about 0.91 (no sharp cut-off); inconclusive means no clear call, values can overlap the other calls; inactive means mostly above about 0.92. The list shows a part of the results.

Test: chemical genetic growth profiling, strain panel (AID 1159580);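 further: tested at 20 µM; growth read once vehicle control cultures reached saturation at 30 °C; 1 = growth at the plate median or of vehicle wells; lower values mean less growth of the strain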
Conditions: S. cerevisiae deletion strains, growth OD

Measured: normalized growth

CC(=O)Oc1ccc(Cl)c2cccnc12
active: locus YAL013W, strain DEP1, active compounds read low 0.0553 | locus YAL021C, strain ccr4, active compounds read low 0.069 | locus YAL026C, strain drs2, active compounds read low 0.0608 | locus YAL030W, strain snc1, active compounds read low 0.0564 | locus YBL061C, strain skt5, active compounds read low 0.0591 | locus YBR009C, strain hhf1, active compounds read low 0.0605 | locus YBR021W, strain FUR4, active compounds read low 0.0898 | locus YBR023C, strain chs3, active compounds read low 0.0596 | locus YBR171W, strain sec66, active compounds read low 0.0822 | locus YBR229C, strain ROT2, active compounds read low 0.0477 | locus YBR231C, strain swc5, active compounds read low 0.0648 | locus YBR279W, strain paf1, active compounds read low 0.0603 | locus YCL011C, strain gbp2, active compounds read low 0.0571 | locus YCL016C, strain dcc1, active compounds read low 0.0644 | locus YCL029C, strain bik1, active compounds read low 0.0625 | locus YCL069W, strain vba3, active compounds read low 0.0622 | locus YCR088W, strain abp1, active compounds read low 0.0643 | locus YDL005C, strain med2, active compounds read low 0.0757 | locus YDL035C, strain GPR1, active compounds read low 0.0496 | locus YDL040C, strain nat1, active compounds read low 0.0609 | locus YDL074C, strain BRE1, active compounds read low 0.0748 | locus YDL101C, strain DUN1, active compounds read low 0.0607 | locus YDL134C, strain PPH21, active compounds read low 0.0511 | locus YDL185W, strain tfp1, active compounds read low 0.0604 | locus YDL192W, strain arf1, active compounds read low 0.0619 | locus YDR001C, strain nth1, active compounds read low 0.064 | locus YDR069C, strain doa4, active compounds read low 0.0614 | locus YDR101C, strain arx1, active compounds read low 0.0604 | locus YDR137W, strain rgp1, active compounds read low 0.0888 | locus YDR150W, strain NUM1, active compounds read low 0.0581 | locus YDR159W, strain sac3, active compounds read low 0.0841 | locus YDR162C, strain NBP2, active compounds read low 0.0464 | locus YDR195W, strain ref2 0.118 | locus YDR297W, strain sur2, active compounds read low 0.0582 | locus YDR318W, strain mcm21, active compounds read low 0.064 | locus YDR334W, strain swr1, active compounds read low 0.0646 | locus YDR335W, strain msn5, active compounds read low 0.0695 | locus YDR388W, active compounds read low 0.0563 | locus YDR392W, strain spt3, active compounds read low 0.0734 | locus YDR502C, strain sam2, active compounds read low 0.0661 | locus YEL003W, strain gim4, active compounds read low 0.0532 | locus YEL037C, strain rad23, active compounds read low 0.0595 | locus YEL061C, strain CIN8 (second series), active compounds read low 0.0644 | locus YEL061C, strain CIN8, active compounds read low 0.0486 | locus YER015W, strain faa2, active compounds read low 0.0637 | locus YER016W, strain bim1, active compounds read low 0.0578 | locus YER110C, active compounds read low 0.0806 | locus YER111C, strain swi4, active compounds read low 0.076 | locus YER155C, strain BEM2 (second series), active compounds read low 0.094 | locus YER155C, strain BEM2, active compounds read low 0.0723 | locus YER167W, strain BCK2, active compounds read low 0.0497 | locus YFR010W, strain ubp6, active compounds read low 0.0687 | locus YGL078C, strain dbp3, active compounds read low 0.0682 | locus YGL086W, strain mad1, active compounds read low 0.0595 | locus YGL167C, strain pmr1, active compounds read low 0.0737 | locus YGL173C, strain kem1, active compounds read low 0.0684 | locus YGL227W, strain vid30, active compounds read low 0.0677 | locus YGL240W, strain doc1, active compounds read low 0.0722 | locus YGL248W, strain PDE1, active compounds read low 0.046 | locus YGL253W, strain hxk2, active compounds read low 0.0586 | locus YGR078C, strain PAC10, active compounds read low 0.0495 | locus YGR135W, strain pre9, active compounds read low 0.0649 | locus YGR252W, strain gcn5, active compounds read low 0.186 | locus YHR013C, strain ard1, active compounds read low 0.104 | locus YHR027C, strain rpn1, active compounds read low 0.0596 | locus YHR030C, strain SLT2, active compounds read low 0.0501 | locus YHR079C, strain IRE1 (second series), active compounds read low 0.0563 | locus YHR094C, strain hxt1, active compounds read low 0.0602 | locus YHR129C, strain ARP1, active compounds read low 0.056 | locus YHR142W, strain chs7, active compounds read low 0.0762 | locus YHR200W, strain rpn10, active compounds read low 0.0647 | locus YIL066C, strain RNR3, active compounds read low 0.0516 | locus YIL073C, strain SPO22, active compounds read low 0.118 | locus YIL125W, strain kgd1, active compounds read low 0.0601 | locus YIR030C, strain dcg1, active compounds read low 0.0565 | locus YJL092W, strain hpr5, active compounds read low 0.0615 | locus YJL095W, strain BCK1 (second series), active compounds read low 0.0566 | locus YJL095W, strain BCK1, active compounds read low 0.0546 | locus YJL115W, strain asf1, active compounds read low 0.0797 | locus YJL129C, strain trk1, active compounds read low 0.0818 | locus YJL134W, strain LCB3, active compounds read low 0.0495 | locus YJL154C, strain vps35, active compounds read low 0.0615 | locus YJL164C, strain tpk1, active compounds read low 0.0597 | locus YJL166W, strain qcr8, active compounds read low 0.0614 | locus YJL168C, strain set2, active compounds read low 0.062 | locus YJL187C, strain SWE1 (second series), active compounds read low 0.0475
